Coupling enz: qHTS Assay for Inhibitors of Fructose-1,6-bisphosphate Aldolase from Giardia Lamblia: Coupling assay counterscreen | coupling enzyme system counterscreen, AmpLite Red fluorescence | activity change, negative = inhibition, % at 58.2 µM, hits read low | hit rate 0.67% among 290,000 | AID 2472, 2010; in the data active = activity change below about -30%
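Counterscreen lacking aldolase: glyceraldehyde-3-phosphate coupling-enzyme reagent preincubated 10 min at RT with compound (at 57.5 uM final), then substrate/coupling system with AmpLite Red added; fluorescence read at 525/598 nm after 20 min RT.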
Sfp inh: qHTS Assay for Inhibitors of Bacillus subtilis Sfp phosphopantetheinyl transferase (PPTase); Biochemical Sfp PPTase activity, qHTS; Potency, µM, for inactives: largest response in the series, negative = inhibition, most hits filed as inhibitors; hit rate 3.5% among 310,000; AID 1490, 2009;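 note: the enzyme is Sfp with the accession as filed and its product quenches rhodamine fluorescence; potency is the fitted concentration of half-maximal effect; 0% = enzyme reaction without inhibitor and -100% = no enzyme wells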
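After 15 min at room temperature with compound, 15 nM Sfp received 5 uM rhodamine-CoA plus 12.5 uM BHQ-2-ybbR (50 mM Hepes pH 7.6, 10 mM MgCl2). Rate came from the fluorescence difference over 30 min, ex 525/em 598 nm.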
Giardia killer: Small Molecules that selectively kill Giardia lamblia: qHTS | hit rate 0.15% among 340,000 | Giardia lamblia trophozoite viability | activity change, % at 7.66 µM, hits read low; in the data active = activity change below about -80%; inconclusive = between about -30% and that limit;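 note: parasites exposed to compound for two days anaerobically before the ATP read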
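Luminescence from cellular ATP indicates surviving trophozoites (100 cells/well) following 48 hrs anaerobic compound treatment at 37 deg C; signal develops 15-30 min at room temperature.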
ELG1 repair inh: qHTS screen for small molecules that inhibit ELG1-dependent DNA repair in human embryonic kidney (HEK293T) cells expressing luciferase-tagged ELG1; HEK293T ELG1-luciferase reporter, luminescence, 16 h; DNA damage induced by 5-fluorouridine; Potency, µM (top dose mostly 46.1 µM), inactives show top-dose activity change, negative = inhibition, most hits filed as inhibitors; hit rate 2.3% among 330,000; note: potency is the fitted concentration of half-maximal effect; nearly all actives have a fitted effect of over 55% in size
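5-Fluorouridine DNA damage + compound/DMSO, 2,000 cells/well, 16 h, 37 °C/5% CO2. ONE-Glo, 30 min RT, luminescence. Readout = decrease in reporter signal.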
Numbers without * were called inactive; ? = inconclusive; nt = no result shown. Hits are enriched below; roughly 5.5% of the tested compounds scored in any of these assays. Unless noted, calls come from the whole dose curve; as a rule, active = well fitted curve in the direction sought with a large enough effect; inconclusive = small, poorly fitted or top-dose-only effect, or another doubt; inactive = no such curve, though single readings can be large; an effect the other way counts as inactive or inconclusive. Unless noted, % is set by controls: 0 for no effect and ±100 for the full control effect.

SMILES | Coupling enz | Sfp inh | Giardia killer | ELG1 repair inh
COc1cc(C(=O)OCC(=O)N2CCCCC2C)cc(NC(=O)c2cccs2)c1OC (configuration not stated) | -5 | -8% | 4 | 18µM*
CC(C)n1c(SCC(=O)Nc2nc3c(s2)CCCC3)nc2c1c(=O)n(C)c(=O)n2C | 4 | 16% | 4 | 18µM*
S=c1[nH]nc(-c2ccc(Cl)cc2)n1/N=C/C=C/c1ccco1 | -1 | 56µM* | 0 | -3%
COc1cc(C2C=C(C34CC5CC(CC(C5)C3)C4)NC(=S)N2)cc(OC)c1OC (configuration not stated) | 1 | 13% | -7 | 23µM*
O=C(CCl)N(Cc1cc(=O)[nH]c2ccccc12)c1ccccc1 | 2 | -25% | 12 | 13µM*
CCN1CCN(C(=S)Nc2sc(C)c(-c3ccccc3)c2C(=O)OC)CC1 | nt | ? | -13 | 16µM*
CCOC(=O)c1c(NC(=O)CNCCOC)sc2c1CCCC2 | 2 | -2% | 23 | -11%
COc1ccc(N=Cc2c(O)ccc3ccccc23)cc1 | -23 | ? | 9 | 5%
CCOC(=O)OCC1OC(C#Cc2ccc(F)cc2F)C=CC1OC(=O)OCC (configuration not stated) | 2 | 4% | nt | nt
COc1ccc(CCN2CCCn3c2nc2c3c(=O)n(CC(C)C)c(=O)n2C)cc1OC | 0 | 8% | -14 | ?
COc1cccc(C(=O)N2CCCC(Nc3ccc(C)c(C)c3)C2)c1 (configuration not stated) | nt | 1% | 1 | 5%
O=[N+]([O-])c1nn(-c2ccccc2)[n+]([O-])c1N1CCN(c2ccccc2F)CC1 | 1 | 8% | -89* | -11%
O=C(Nc1ccccc1)C(Cc1ccccc1)c1ccccc1 (configuration not stated) | nt | nt | 6 | nt
CCC(C)NCCOc1cc(C)cc(C)c1C (configuration not stated) | -5 | 56µM* | -13 | 3%
COCC(=O)N1CCC2(CCCN(Cc3ccccc3)C2)CC1 | 1 | 24% | nt | nt
COc1ccnc(CSC(N)=Nc2ccccc2C(F)(F)F)c1 | -14 | ? | -10 | ?
COc1cc(/C=N/NC(=S)NC2CC3C=CC2C3)cc(OC)c1OC (configuration not stated) | 3 | 3% | 6 | 18µM*
COc1cccc(Nc2ncc3nc(-c4cccs4)c(=O)n(-c4ccccc4)c3n2)c1 | 3 | -22% | nt | nt
CC(=O)NC1C(=O)N(CCN2CCOCC2)c2ccc(C)cc21 (configuration not stated) | -3 | 79µM* | -10 | 16%
O=S(=O)(c1ccccc1)N1CCC2(CCCN(Cc3nccs3)C2)CC1 | 2 | 8% | nt | nt
C[C@@H]1C[C@](C)(C(=O)c2ccc3c(c2)OCO3)C=C1c1ccc2c(c1)OCO2 | 1 | -4% | nt | nt
CC1CC(OC(=O)C(O)c2ccccc2)CC(C)(C)C1 (configuration not stated) | 0 | 19% | nt | nt
CO[C@@H]1COC(=O)[C@H]2CCCN2C(=O)[C@@H](C)COC(=O)C/C=C\[C@H]1C | 0 | 15% | nt | nt
Cc1ncc(NS(=O)(=O)c2ccc(N)cc2)nc1C | nt | nt | 20 | nt
CC(C)(C)c1ccc(OC2C(O)COC2/C=C/C#Cc2ccccc2)cc1 (configuration not stated) | -2 | 13% | nt | nt
SMILES | Coupling enz | Sfp inh | Giardia killer | ELG1 repair inh
O=c1oc2c3c4c(cc2s1)CCCN4CCC3 | 0 | 18µM* | -12 | -25%
COc1ccc(NC(=O)C2CCN(S(=O)(=O)c3cccc4cccnc34)CC2)cc1OC | -4 | -5% | nt | ?
CCCCCCCC1=CC2=CC(=O)C(C)(O)C(=O)C2=CN1CCCC (configuration not stated) | -6 | -8% | nt | nt
CCN(CC1CCCO1)C(=O)c1cc(COc2cc(C)c(Cl)c(C)c2)on1 (configuration not stated) | 0 | -7% | 22 | ?
CC(Nc1oc(-c2ccccc2)nc1-c1ccc(C(F)(F)F)cc1)c1ccccc1 (configuration not stated) | 0 | ? | nt | nt
CCOC(=O)CN1NC2(CCC(C(C)(C)C)CC2)NC1=S (configuration not stated) | 2 | 22µM* | 0 | 7%
COc1cccc(CN(C)C(=O)/C=C/c2ccc(S(=O)(=O)N3CCCCCC3)cc2)c1 | nt | -6% | -23 | ?
CN(Cc1ccccc1)S(=O)(=O)c1ccc2c(c1)n(C)c(=O)c(=O)n2C | 3 | 28% | 31 | 9%
CCOC(=O)c1c(-c2ccco2)csc1NC(=O)CSc1nnc(N)s1 | nt | 25µM* | -1 | -24%
CC(=O)C1=C(C)NC(SCC(=O)c2ccc(Cl)cc2)=C(C#N)C1CC(C)C (configuration not stated) | -9 | 13µM* | -2 | -5%
O=C(N/N=C/c1c(O)ccc2ccccc12)c1cccnc1 | 0 | 4% | 3 | 3.7µM*
Cc1ccc(-c2csc(Nc3ccccn3)n2)cc1 | -4 | -7% | -23 | ?
CC/C=C\C/C=C\C/C=C\C/C=C\C/C=C\C/C=C\CCC(=O)NCCO | -1 | -24% | nt | nt
COC(=O)CC1C(=O)NCCN1C(=S)NC(=O)c1sc2ccccc2c1Cl (configuration not stated) | -1 | 79µM* | -9 | 7%
Cc1ccc(C)c(N(CC(=O)NCCSCc2ccco2)S(C)(=O)=O)c1 | -2 | 20µM* | -2 | ?
CC1CCc2c(sc(Nc3nc4c(F)cccc4s3)c2C(N)=O)C1 (configuration not stated) | 4 | 25µM* | -26 | ?
Oc1[nH]c2ccc(Br)cc2c1N=NC(=S)Nc1ccc(F)cc1 | -2 | ? | 11 | ?
CCN(C(=O)c1ccco1)c1nc(-c2ccc(OC)cc2)cs1 | -2 | 89µM* | 22 | ?
Cc1cc(C2=NNC(=NC3CC3)SC2)c(C)n1-c1ccccc1 | 3 | -28% | ? | 4.6µM*
Cc1ccc(-c2nn(-c3ccccc3)cc2C2CC(c3ccccc3)=NN2C(=O)CCC(=O)O)cc1 (configuration not stated) | 8 | -20% | -3 | ?
Cc1noc(C)c1C(=O)Nc1cccc2ncccc12 | 1 | 0% | 12 | -15%
CCCn1cc(CN2CCCC(C(=O)c3ccc4c(c3)OCO4)C2)c(C)n1 (configuration not stated) | 1 | 16% | ? | -6%
COc1cccc(-c2ncc3ccccc3c2COC(=O)c2ccc(C(F)(F)F)cc2)c1 | nt | nt | 4 | 21µM*
CC(C)Cn1cnc2c1c(=O)n(CC(=O)NC(=O)NC(C)(C)C)c(=O)n2Cc1ccccc1 | -1 | 16% | 14 | 0%
COc1ccc(C2/C=C\CN(CC3CC3)C(Cc3ccccc3)C(=O)N2Cc2ccc(F)cc2)cc1 (configuration not stated) | 0 | 3% | 0 | nt
Oc1cc(-n2cccn2)c(O)cc1-n1cccn1 | -7 | 5µM* | -12 | ?
CC(C)OC(=O)c1c(NC(=O)C2CC=CCC2C(=O)O)sc2c1CCCCC2 (configuration not stated) | 13 | 11% | 16 | 3%
